Shown are actives, neighbours in structure and some others; about 2.3% of the full set was active somewhere.
MIN6 prolif-1 = inducers of MIN6 beta-cell proliferation, primary screen, ATP luminescence, uHTS; MIN6 cells proliferation, ATPlite luminescence, 48 h; cells starved in 0.2% serum; 100% = growth in 10% serum; proliferation, % at 10 µM; 0.29% of 330,000 active; AID 2380, 2010;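 active = compounds whose signal lies at least 3.5 SD above the mean of all wells on their plate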
FAS TE block = FAS thioesterase domain inhibitors, primary screen, biochemical, fluorescence intensity, uHTS; 0.67% of 360,000 active; inhibition, % at 15 µM; Fatty acid synthase (Homo sapiens), P49327; recombinant FAS-TE, OMFH fluorogenic substrate, fluorescence endpoint;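 active = compounds whose normalised, plate-corrected inhibition of enzyme fluorescence in the single-dose primary screen is 50% or more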
H9c2 TAG inh = inhibitors of triacylglycerol accumulation, primary screen, cell-based, uHTS, fluorescence, H9c2. H9c2 cells, Nile Red lipid (TAG) fluorescence; cells loaded with 200 µM oleic acid. AID 651582, 2012. inhibition, % at 12.5 µM. 0.66% of 230,000 active;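 active = pattern-corrected inhibition of lipid staining of at least 50% with the nuclear-stain viability signal not falling by more than 50%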
m-calpain inh = inhibitors of pig calpain II, primary screen, biochemical, fluorogenic peptide substrate, 1536-well; purified calpain II, 30 min; 0.37% of 220,000 active; AID 1236, 2008; inhibition, % at 16 µM;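 active = inhibition above about 50%, limit read from the data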
aDG glyco up = activators of alpha-DG glycosylation, primary screen, uHTS, Pro5-aDG cells, AlphaScreen; alpha-DG glycosylation AlphaScreen (IIH6); 0% Pro5, 100% B10-LARGE cell signal; activation, % at 10 µM; 0.22% of 360,000 active; AID 624168, 2012;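 active = activation of at least 8% versus controls, or a plate z-score of at least 8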;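 note: Pro5 are CHO cells carrying HIG-tagged alpha-DG that lacks glycosylation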
Cardio protect = cardioprotection against H2O2-induced cell death, primary screen, uHTS, H9c2 cells, ATPLite luminescence. H9c2 cardiomyocytes, H2O2 injury protection, 2 h. protection from H2O2 cell death, % at 20 µM. 0.63% of 360,000 active;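 active = compounds giving at least 50% protection of heart cells from peroxide-induced death in the single-dose screen, raw or plate-pattern-corrected value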
MIN6 prolif-2 = inducers of beta-cell proliferation in MIN6, confirmation, MIN6 cells, mouse; 920 tested, under 10 active; ATPlite luminescence, 48 h; cells kept in 0.2% serum; scaled between 0.2% and 10% serum; shares compounds with MIN6 prolif-1; proliferation increase, % at 50 µM;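 active = proliferation increase above 40% at any of the four tested concentrations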
FAS-TE conf = FAS thioesterase domain inhibitors, confirmation, biochemical, fluorescence intensity, single concentration | shares compounds with FAS TE block | recombinant FAS-TE, OMFH fluorogenic substrate | inhibition, % at 15 µM | 45% of 2,300 active | AID 624325, 2012;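 active = compounds inhibiting the enzyme by at least 50% at 15 µM in any one of the replicates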
Of the large screens only hits and unclear results are named; the others gave an inactive call (follow-up assays come after a bar, where shown).

COc1ccc(C(c2nnnn2-c2c(C)cccc2C)N2CCC3(CC2)C(=O)NCN3c2ccccc2)cc1 (stereo not drawn)	FAS TE block 50 (no result: MIN6 prolif-1, H9c2 TAG inh, m-calpain inh) | FAS-TE conf inactive
CCOC(=O)[C@]12Cc3cc(OC)ccc3[C@H]1N(C1CCCCC1)C(=O)c1ccccc12	FAS TE block 77 (no result: MIN6 prolif-1, H9c2 TAG inh, m-calpain inh, Cardio protect) | FAS-TE conf 72
O=C1NCN(c2ccccc2)C12CCN(C(c1ccccc1)c1nnnn1-c1ccc3c(c1)OCCO3)CC2 (stereo not drawn)	none (no result: MIN6 prolif-1, H9c2 TAG inh, m-calpain inh)
COC(=O)c1ccccc1NC(=O)N1C[C@@H]2C[C@@H](C1)c1cccc(=O)n1C2	none (no result: H9c2 TAG inh, m-calpain inh)
CC(Cc1ccccc1)NC(=O)/C=C/C(=O)O (stereo not drawn)	MIN6 prolif-1 7.3 | MIN6 prolif-2 inactive
O=C(Cc1cccs1)N1Cc2ccccc2-n2nncc2C1	none (no result: MIN6 prolif-1, m-calpain inh)
CNC(=O)O/N=C/c1nn(C(=O)C(C)(C)C)cc1Br	MIN6 prolif-1 5.1 | MIN6 prolif-2 inactive
CCOC(=O)[C@]12Cc3cc(Cl)ccc3[C@H]1N(C1CCCCC1)C(=O)c1ccccc12	FAS TE block 77 (no result: MIN6 prolif-1, H9c2 TAG inh, m-calpain inh, Cardio protect) | FAS-TE conf 71
N#CC1=C(N)Oc2c(c(=O)oc3ccccc23)C1c1ccc([N+](=O)[O-])o1 (stereo not drawn)	none
COc1cc2occc2c2oc(=O)ccc12	none (no result: H9c2 TAG inh)
Cc1c(N=Nc2c(O)n(Cc3ccccc3)c(=O)[nH]c2=O)c(=O)n(-c2ccccc2)n1C	none (no result: H9c2 TAG inh)
O=c1oc2ccccc2c(O)c1C(c1ccccn1)c1c(O)c2ccccc2oc1=O	MIN6 prolif-1 8.0 | MIN6 prolif-2 inactive
Cc1cccc(C)c1-n1nnnc1C(c1cc2ccccc2o1)N1CCC(n2c(=O)[nH]c3ccccc32)CC1 (stereo not drawn)	FAS TE block 81 (no result: MIN6 prolif-1, H9c2 TAG inh, m-calpain inh) | FAS-TE conf inactive
CCOC(=O)[C@]12Cc3cc(OC)ccc3[C@H]1N(C)C(=O)c1ccccc12	none (no result: MIN6 prolif-1, H9c2 TAG inh, m-calpain inh, Cardio protect)
CCC(=NCCN1CCOCC1)c1c(O)n(-c2ccccc2C)c(=O)[nH]c1=O	none
COc1cc2ccc(=O)oc2c2ccoc12	MIN6 prolif-1 12 | MIN6 prolif-2 inactive
O=C1NCN(c2ccccc2)C12CCN(C(c1cc3ccccc3o1)c1nnnn1-c1ccc3c(c1)OCCO3)CC2 (stereo not drawn)	FAS TE block 74 (no result: MIN6 prolif-1, H9c2 TAG inh, m-calpain inh) | FAS-TE conf inactive
COc1ccc(-n2nnnc2C(c2cccc3ccccc23)N2CCC3(CC2)C(=O)NCN3c2ccccc2)cc1 (stereo not drawn)	FAS TE block 84 (no result: MIN6 prolif-1, H9c2 TAG inh, m-calpain inh) | FAS-TE conf inactive
CCC1(OC(=O)c2ccccc2)CC(C)N(C)CC1C (stereo not drawn)	MIN6 prolif-1 7.0 (no result: H9c2 TAG inh, m-calpain inh) | MIN6 prolif-2 inactive
O=c1[nH]c(=S)n(C2CC2)c(O)c1/C=N/Nc1ccccc1	none (no result: H9c2 TAG inh)
C=C(COC(=O)CCC(=O)O)CC1CC(O)[C@]2(C)OC3CC4OC5C[C@]6(C)O[C@]7(C)CCC8OC9C[C@]%10(C)OC%11C(C)=CC(=O)OC%11CC%10OC9C[C@@H](C)C8OC7CC6O[C@]5(C)C/C=C\C4OC3CC2O1 (stereo partly drawn)	none
CCOC(=O)C(c1c(O)c2ccccc2oc1=O)c1c(O)c2ccccc2oc1=O	none (no result: MIN6 prolif-1, m-calpain inh)
Cc1ccc(-n2c(-c3cccs3)nc3ccccc3c2=O)cc1	MIN6 prolif-1 9.3 | MIN6 prolif-2 inactive
COc1ccc(-n2c(C)cc(C(=O)C[N+]34CCN(CC3)CC4)c2C)cc1	none
Cc1cc(C(=O)OCC(=O)Nc2ccc(F)cc2F)c(C)n1C1CC1	none (no result: m-calpain inh)
O=C1NCN(c2ccccc2)C12CCN(C(c1cccc3ccccc13)c1nnnn1-c1ccc3c(c1)OCCO3)CC2 (stereo not drawn)	FAS TE block 88 (no result: MIN6 prolif-1, H9c2 TAG inh, m-calpain inh) | FAS-TE conf inactive
CC(=NCCN1CCOCC1)c1c(O)n(-c2ccccc2C)c(=O)[nH]c1=O	MIN6 prolif-1 12 (no result: H9c2 TAG inh) | MIN6 prolif-2 inactive
COc1ccc2c(c1)/C(=C/c1cnc[nH]1)C(=O)N2	MIN6 prolif-1 19 (no result: m-calpain inh) | MIN6 prolif-2 inactive
Cn1c(O)c(C=NCCN2CCN(C(=O)c3ccccc3)CC2)c(=O)n(C)c1=O	MIN6 prolif-1 9.6 (no result: H9c2 TAG inh, m-calpain inh) | MIN6 prolif-2 inactive
Cc1cccc(C)c1-n1nnnc1C(c1ccccc1)N1CCC2(CC1)C(=O)NCN2c1ccccc1 (stereo not drawn)	none (no result: MIN6 prolif-1, H9c2 TAG inh, m-calpain inh)
Cn1c(O)c(C=NCCOc2ccc(Cl)cc2)c(=O)n(C)c1=O	none
CCN(CC)C(=O)COc1cc(C)cc2oc(=O)c3c(c12)CCCC3	MIN6 prolif-1 6.6 (no result: H9c2 TAG inh, m-calpain inh) | MIN6 prolif-2 inactive
O=C1NCN(c2ccccc2)C12CCN(C(c1cccs1)c1nnnn1-c1ccc3c(c1)OCCO3)CC2 (stereo not drawn)	FAS TE block 62 (no result: MIN6 prolif-1, H9c2 TAG inh, m-calpain inh) | FAS-TE conf inactive
COc1ccccc1-n1c(-c2ccccc2Br)nc2ccccc2c1=O	none (no result: H9c2 TAG inh, m-calpain inh)
CCN(CC)C(=O)c1ccc(NC(=O)CNC(C)c2cccc3ccccc23)cc1 (stereo not drawn)	none (no result: H9c2 TAG inh, m-calpain inh)
CC1=CC(=C2C(=O)NC(=O)NC2=O)C=C(C(F)(F)F)N1Cc1ccccc1	MIN6 prolif-1 9.2 | MIN6 prolif-2 inactive
Cc1[nH]n(-c2ccccc2)c(=O)c1C(c1ccc([N+](=O)[O-])cc1)c1c(C)[nH]n(-c2ccccc2)c1=O	FAS TE block 85 | FAS-TE conf 79
O=C(N/N=C/c1c(O)n(Cc2ccco2)c(=O)[nH]c1=O)c1ccccc1O	MIN6 prolif-1 8.0 | MIN6 prolif-2 inactive
CCCCC(=O)N/N=C/c1c(O)n(Cc2ccco2)c(=O)[nH]c1=O	none (no result: H9c2 TAG inh)
c1ccc(P(c2ccccc2)c2ccccn2)cc1	MIN6 prolif-1 5.8 | MIN6 prolif-2 inactive
CN1C(=O)C(O)N=C(c2ccccc2)c2ccccc21 (stereo not drawn)	none (no result: H9c2 TAG inh, m-calpain inh)
O=[N+]([O-])c1ccc(C(c2ccc([N+](=O)[O-])cc2)c2ccc([N+](=O)[O-])cc2)cc1	none (no result: MIN6 prolif-1, m-calpain inh)
COC(=O)C(O)(c1ccc(NC(=O)c2cccs2)cc1)C(F)(F)F (stereo not drawn)	none
CC1=CC(=C2C(=O)NC(=S)NC2=O)C=C(C(F)(F)F)N1CCc1ccccc1	none (no result: FAS TE block, H9c2 TAG inh, aDG glyco up, Cardio protect)
